The results in this text go back to PubChem BioAssay AID652105 (National Center for Advancing Translational Sciences (NCATS), 2013).

Among all 330,000 compounds or so, about 4,100 (1.2%) were called active. About 2% were inconclusive and are not listed. Only a selection was taken, and actives are over-represented in it overall. Values without a mark were called inactive. The calls were made as follows: active = max response of -50% or lower; inconclusive = between -30% and -50%; inactive = -30% or higher.
% is scaled to controls: 0 for no effect and ±100 for the full control effect.

Chain of Phosphatidylinositol 5-phosphate 4-kinase type-2 alpha (Homo sapiens) (P48426 whole entry, looked up, canonical isoform): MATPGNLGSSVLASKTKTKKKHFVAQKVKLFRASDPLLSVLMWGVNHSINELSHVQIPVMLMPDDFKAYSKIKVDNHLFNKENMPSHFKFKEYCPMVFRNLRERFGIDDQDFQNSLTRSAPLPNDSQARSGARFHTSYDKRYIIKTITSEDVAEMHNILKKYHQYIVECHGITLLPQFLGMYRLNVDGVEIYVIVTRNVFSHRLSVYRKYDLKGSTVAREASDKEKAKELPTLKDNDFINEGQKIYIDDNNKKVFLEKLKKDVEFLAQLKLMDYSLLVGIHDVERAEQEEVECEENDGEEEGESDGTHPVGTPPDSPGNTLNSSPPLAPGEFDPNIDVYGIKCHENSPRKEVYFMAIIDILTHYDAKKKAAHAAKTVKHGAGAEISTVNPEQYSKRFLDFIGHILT

For this experiment, the target named is Phosphatidylinositol 5-phosphate 4-kinase type-2 alpha (Homo sapiens) (UniProt P48426). Nature of the experiment: qHTS for Inhibitors of phosphatidylinositol 5-phosphate 4-kinase (PI5P4K). Also: value at the top dose of about 77 µM. Particulars: PI5P4Kalpha enzyme, ADP-Glo luminescence, 60 min; active compounds read low. The source says:
In addition to finding PI5P, we discovered the type II phosphatidylinositol 5-phosphate 4-kinase (PI5P4K) family (alpha, beta, gamma isoforms) that catalyze the conversion of PI5P to PI(4,5)P2. Alternatively, PI(4,5)P2 can also be synthesized through phosphatidylinositol-4-phosphate (PI4P) by the type I phosphatidylinositol 4-phosphate 5-kinases (PI4P5K). These PI5P4K enzymes therefore represent one way by which cells can regulate endogenous PI5P levels and play important roles in insulin signaling and in stress responses.
This proposal aims to identify and optimize specific modulators of human PI5P4K, phosphatidylinositol-5-phosphate 4-kinase (Type II PIPK), a family of kinases that regulate AKT signaling and tumor cell growth. In this project we aim to identify inhibitors of human PI5P4K using a quantitative high-throughput screening approach against the MLSMR containing ~400,000 small molecules.
NIH Chemical Genomics Center [NCGC]
NIH Molecular Libraries Probe Centers Network [MLPCN]
Assay Submitter (PI): Atsuo Sasaki, Beth Israel Deaconess Medical Center
2 microL of PI5P4Kalpha/substrate buffer (columns 1-2, 5-48) are dispensed into Greiner white solid bottom 1536-well assay plates; column 3 receives only PI5P4Kalpha buffer as 0x substrate controls; column 4 receives only substrate buffer as 0x PI5P4Kalpha controls. Final assay buffer consists of 0.038 M HEPES pH 7.4, 0.28 mM EGTA, 0.1% CHAPS, and 5% DMSO (final concentration). Compounds are then transferred via Kalypsys pin tool equipped with 1536-pin array (10 nL slotted pins, V&P Scientific, San Diego, CA). Following addition of compound, 1 microL of ATP (5 microM final concentration, all columns) is added to initiate the reaction. ATP is diluted in an assay buffer consisting of 0.02 M HEPES pH 7.4, 60 mM MgCl2, 15 microM ATP, and 0.1% CHAPS. The plates are then incubated at room temperature for 60 minutes. ADP-Glo reagent 1 is added (2 microL) and plates incubated for 45 minutes, before ADP-Glo reagent 2 (4 microL) is added and plates incubated for 30 minutes. They are then transferred to a ViewLux high-throughput CCD imager (PerkinElmer) wherein single end-point measurements of luminescence are acquired using a clear filter.
On the technique in general: In qHTS, concentration-response curves come from the screen itself.
For the compound `COc1ccc(Br)c(Cn2c(C)c(C(=O)NCc3cccs3)sc2=O)c1`, the max response is 0.248%. As for `COCCCNC(=O)c1cccc2c(-c3ccc(O)c(OC)c3)coc12`, the figure is 4.94%; as for `COc1cccc2c1C(=O)c1c(O)c3c(c(O)c1C2=O)CC(O)(C(C)=NNC(=O)c1ccc(Cl)c(Cl)c1)CC3OC1CC(N)C(O)C(C)O1` (stereo not given), -61.1% (active). Consider `COc1ccc(-c2ccc(C(=O)NC(C)C)c3occc23)c(C)c1`, for which the max response was 4%. For `Cc1ccsc1C(=O)N/N=C/c1ccc([N+](=O)[O-])cc1`, the max response was -10.5%.

Take `COc1ccc(S(=O)(=O)N(C)CC(=O)N2CCCC2)cc1Cl`: the max response was -1.95%.

With `COC(=O)c1ccc2nc(C3CCCCC3)c(Cc3cccc(F)c3)n2c1`, the max response was -0.596%. To `CCCCNC(=O)OC1CC2CC1[C@H]1CCCCN1C2=O` (stereo not given in full) belongs 2.78%. As for `COc1ccc(OCCCC(=O)Nc2nnc(C3CCCO3)s2)cc1` (stereo not given), the figure is -53% (active). To `COc1ccc(CC(N)c2csc(NC(=O)Nc3ccc(C(C)C)cc3)n2)cc1` (stereo not given) belongs -8.9%. With `CC(C)(C)c1nnc2sc(SCC(O)=C(C#N)c3nc4ccccc4[nH]3)nn2c1=O`, the max response was -56.5% (active). With `CCc1nc2c(OCc3ccc(C(F)(F)F)cc3)cccn2c1N(C)C(=O)CC(C)C`, the max response was 9.67%.

In the case of `NC(Cc1ccccc1)c1csc(Nc2cc(Oc3ccccc3)ncn2)n1` (stereo not given), the max response was 1.15%. Consider `CC(Sc1nnnn1C1CCCCC1)C(=O)O` (stereo not given), for which the max response was -91% (active). As for `CCOC(=O)[C@]12CCCC=C1N(CCC1=CCCCC1)C(=O)[C@H](CC(=O)N1CCSCC1)C2`, the max response was -1.78%. As for `CC(=O)c1cc(-c2ccccc2)[nH]c1N1CCCC1`, the max response was -3.68%. Consider `O=[N+]([O-])c1cccc(/C([O-])=C(/C(=S)Nc2ccccc2F)[n+]2ccccc2)c1`, for which the max response was -1.12%. `Cc1ccccc1Cn1c(C)c(C(=O)NCc2cccc(C(F)(F)F)c2)sc1=O`: the max response was 6.94%. `Cc1ccc(Cn2c(C)nc3c(c2=O)c2nc4ccccc4nc2n3Cc2ccco2)cc1`: the max response is -62.3% (active). For the compound `CS(=O)(=O)c1ccc2c(c1)SC1=NC(=O)/C(=C/c3ccco3)C(=N)N12`, the max response was -79.5% (active). On to `CCOC(=O)[C@]12CCCC=C1N(Cc1ccc(Cl)cc1Cl)C(=O)[C@H](CC(=O)N1CCCCC1)C2`, for which the max response is 12%. As for `CCC(=O)N1Cc2cc(C(=O)NCc3cccc(F)c3)nc(-c3cccc(C4=CCCC4)c3)c2[C@H]1CCO`, the figure is -0.668%; as for `CC(=O)N1c2ccc(S(=O)(=O)NCCC(=O)N(C)C3CCCCC3)cc2CC1C` (stereo not given), -54.5% (active); as for `O=C(NNC(=O)c1cc2c(s1)CCCC2)c1ccccc1`, 0.43%. Regarding `OC(c1cc(Cl)cc(Cl)c1)c1ncc(-c2ccccc2C(F)(F)F)[nH]1` (stereo not given), the max response was 14.3%. For the compound `CCCc1[nH]nc2c1C(c1ccc(OC)c(Cn3nc(C)c(Br)c3C)c1)C(C#N)=C(N)O2` (stereo not given), the max response was -0.298%. Regarding `O=C(NCc1ccccc1)C1c2ccccc2OCC(=O)N1CCCN1CCOCC1` (stereo not given), the max response was 0.215%. To `COc1ccc(-c2ccc(C(=O)NCCN3CCOCC3)c3occc23)c(C)c1` belongs 2.58%; to `COc1ccc(C(C#N)=C2C=CC(=NO)c3ccccc32)cc1`, -8.83%; to `CC1(C)OC(=O)C2=C(C[C@@H](C3CC3)O[C@H]2c2ccc(Cl)cc2)O1`, 8.12%.

With `O=C(Nc1ccc2c(c1)OCCO2)C1c2ccccc2OCC(=O)N1Cc1ccccn1` (stereo not given), the max response was 6.39%. With `Cc1cc(O)ccc1-c1cc(C(=O)NCc2cc(C(F)(F)F)cc(C(F)(F)F)c2)[nH]n1`, the max response is -3.12%. On to `C#CCOCCOCCOCCNc1nc(N2CCN(C(=O)Cn3cc(CCO)nn3)CC2)nc(N2CCN(C(=O)Cn3cc(CCCN=C(N)N)nn3)CC2)n1`, for which the max response was 1.27%. As to `COc1ccc(S(=O)(=O)/N=C2\C=C(NS(=O)(=O)c3ccccc3)C(=O)c3ccccc32)cc1`, the max response was -64.4% (active). For `Cc1ccc(-c2c(N)nc3ncccn23)cc1`, the max response is 0.002%. Regarding `COC(=O)c1c(C)c(C)nc(N)c1C#N`, the max response is 1.33%. For the compound `OC[C@@H]1CN(Cc2ccncc2)C[C@H](n2cnc3c(N4CCN(c5ccccc5)CC4)ncnc32)O1`, the max response is 3.53%. For the compound `CC(C)N(C(=O)CSc1nnc(NC2CC2)s1)c1ccccc1`, the max response is 2.4%. For the compound `N#Cc1c(-c2cccs2)nc(SCC(=O)c2ccc(Br)cc2)[nH]c1=O`, the max response was -61.8% (active). Consider `Cc1ccc(-c2c(C)n([O-])c3c([n+]2=O)CCC3)cc1`, for which the max response was 0.293%.

On to `O=c1[nH]n2c(-c3ccccc3)nc(O)c2c2ccccc12`, for which the max response is -2.92%.

In the case of `CCSc1nc(C)c(CCOc2cccc(C)c2)c(=O)[nH]1`, the max response was 0.672%. On to `COC(=O)[C@]12CCCCC=C1N(Cc1ccc3c(c1)OCO3)C(=O)[C@H](CC(=O)NCc1cccs1)C2`, for which the max response is 1.05%. To `CN(C)c1cc(-c2ccc(F)cc2)oc(=O)c1Cl` belongs -9.22%. As for `NNc1cccc(C=Cc2ccccc2)cc1=O`, the max response is -74.4% (active). To `CCN(CC)CCNC(=O)c1ccc(NC(=O)c2cc(-c3ccncc3)nc3ccccc23)cc1` belongs -5.2%; to `CCCOc1ccc(F)cc1-c1cc(C(=O)Nc2ccc(F)c(Cl)c2)[nH]n1`, -4.85%. With `CCOC(=O)c1ccn(S(=O)(=O)c2ccc(C)cc2)c1-c1ccccc1`, the max response was 12.7%. With `O=C1NC[C@@H](CCCCN2CCN(CCc3ccc(O)cc3)C(=O)C2=O)N(CC2CCCCC2)C1=O`, the max response is -1.17%.

As to `CC1=NN(c2ccccc2)C(=O)C1C(=O)c1ccc([N+](=O)[O-])cc1` (stereo not given), the max response was 0.85%. For the compound `CN1CCN(C(=O)c2ccc(-c3cc4nc(NCc5cccnc5)n(C)c(=O)c4s3)cc2)CC1`, the max response is 2.18%. As for `C=CCC1=C/C(=C\c2c(N)n3nc(CC(=O)N4CCOCC4)sc3nc2=O)C=C(OC)C1=O`, the max response is -61.1% (active). For the compound `N=c1c2c3c(sc2ncn1N)CCCC3`, the max response is -4.92%.

Regarding `O=C(CSc1nc2c(cnn2-c2ccc(F)cc2)c(=O)[nH]1)N1CCCCCC1`, the max response was -3.16%. To `C[N+](C)(C)CCOP(=O)([O-])OC[C@H](O)CO` belongs -87.3% (active).

Consider `CCSc1nc(O)c(C(c2cccc(OC)c2)c2c(O)nc(SCC)[nH]c2=O)c(=O)[nH]1`, for which the max response was -58.8% (active).

With `Cc1cc(C(=O)N/N=C/c2ccc(O)c([N+](=O)[O-])c2)c(C)n1-c1ccc(F)cc1`, the max response is -71% (active). With `COc1cc(NC(=O)c2cc(-c3ccc(F)cc3OC(C)C)n[nH]2)cc(OC)c1OC`, the max response is -6.5%. For `CCc1c(-c2ccc(F)cc2)ncn1Cc1cccc(-c2ccccc2)c1`, the max response is -9.99%. As to `Cc1ccc(C)c(C(O)c2ncc(-c3cccc4ccccc34)[nH]2)c1` (stereo not given), the max response was -1.21%.
